Molecules are shown by their SMILES. Records with an inconclusive call do not appear. Some compounds were tested as several samples or in several runs, with calls that do not always agree. The source made the active and inactive calls. Calls come from the whole dose curve; as a rule, active = well fitted inhibition curve with a large enough effect; inconclusive = small, poorly fitted or top-dose-only effect; inactive = no such curve, though single readings can be large or run the other way. Residues, ends and D or L forms follow the SMILES beside them. *: point of attachment. Cbz = O=C(OCc1ccccc1)*
% is set by controls: 0 for no effect and ±100 for the full control effect; potency is the fitted concentration of half-maximal effect.

Sequence of M-phase phosphoprotein 8 (Homo sapiens) (Q99549 whole entry, looked up): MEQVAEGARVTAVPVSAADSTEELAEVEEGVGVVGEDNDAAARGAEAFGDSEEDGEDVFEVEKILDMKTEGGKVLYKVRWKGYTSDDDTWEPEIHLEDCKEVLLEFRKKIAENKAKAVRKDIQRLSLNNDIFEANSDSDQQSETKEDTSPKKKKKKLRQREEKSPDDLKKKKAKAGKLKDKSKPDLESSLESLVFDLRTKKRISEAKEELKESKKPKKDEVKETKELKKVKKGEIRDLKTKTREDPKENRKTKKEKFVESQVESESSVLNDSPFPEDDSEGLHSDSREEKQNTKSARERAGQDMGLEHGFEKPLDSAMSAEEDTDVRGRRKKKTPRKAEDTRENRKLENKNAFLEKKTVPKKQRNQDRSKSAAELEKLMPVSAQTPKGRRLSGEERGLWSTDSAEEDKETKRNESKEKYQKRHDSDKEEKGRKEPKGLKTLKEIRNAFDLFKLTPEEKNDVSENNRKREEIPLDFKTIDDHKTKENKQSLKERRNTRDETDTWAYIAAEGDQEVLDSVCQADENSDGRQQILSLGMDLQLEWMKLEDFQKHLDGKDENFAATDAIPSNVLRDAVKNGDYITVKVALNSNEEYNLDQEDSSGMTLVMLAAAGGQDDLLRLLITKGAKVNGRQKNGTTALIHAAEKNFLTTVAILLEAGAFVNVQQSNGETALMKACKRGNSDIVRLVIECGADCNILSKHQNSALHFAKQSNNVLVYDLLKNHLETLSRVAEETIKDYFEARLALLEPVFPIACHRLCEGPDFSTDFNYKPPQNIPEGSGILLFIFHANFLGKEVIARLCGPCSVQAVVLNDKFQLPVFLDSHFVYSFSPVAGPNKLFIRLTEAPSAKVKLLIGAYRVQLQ

This assay has as its target M-phase phosphoprotein 8 (Homo sapiens) (UniProt Q99549). Nature of the assay: qHTS Validation Assay for Inhibitors for MPP8 Chromodomain Interactions with Methylated Histone Tails (AID 488949).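 For activity change, negative = inhibition: AlphaScreen signal from MPP8 chromodomain bound to biotinylated H3K9me3 peptide; top concentration of the series differs between compounds.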 Note: nearly all actives have a fitted effect of over 55% in size. The following applies: AlphaScreen MPP8 binding to H3K9me3 peptide; series mostly up to 57.1 µM; activity change, negative = inhibition: at the top concentration. The method in brief: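 50 nM MPP8 + 50 nM b-H3K9me3 peptide, PBS pH 7.4/0.01% Tween-20, 30 min RT; + cpd 30 min RT; + AlphaScreen donor/Ni-chelate acceptor beads 10 ug/mL final, 30 min dark; luminescence read.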
In general terms: In qHTS, concentration-response curves come from the screen itself.
For the compound `N=C(N)c1ccc(OCCCCCOc2ccc(C(=N)N)cc2)cc1` (tested in a mixture with another compound), the Potency result is “inactive”.
Still for that read-out and setting: for `Cc1nc2c(OCc3ccccc3)cccn2c1CC#N` the value was “inactive”.
Still for that read-out and setting: the value for `O=C(O)C1=CCCN(CCON=C(c2ccccc2)c2ccccc2)C1` was “inactive”.
Consider `CC(=O)SC1CC2=CC(=O)CC[C@]2(C)C2CC[C@@]3(C)C(CC[C@@]34CCC(=O)O4)C12` (stereo partly drawn), for which the “activity change, negative = inhibition” value was 3.88% (inactive).
On the same count and under the same terms, for `COc1ccc(CCn2nnnc2C2(c3ccc(C)cc3)CC2)cc1` the value was 18.7% (inactive).
For the compound `CCCCOc1cc(CC2CNC(=O)N2)ccc1OC` (stereo not drawn), the Potency result was “inactive”.
Take `O=c1cc(O)cc(/C=C/c2ccc(O)c(O)c2)o1`: the Potency was 5.32 µM (active).
Same read-out and setting: for `Nc1ncnc2c1ncn2C1CCCO1` (stereo not drawn) the value was “inactive”.
Consider `CCCn1c(=O)c(C)cn2nc(N)nc12`, for which the “activity change, negative = inhibition” value was -2.87% (inactive).
For the compound `C=CC1(C)CC(=O)C2(O)C(C)(O1)C(OC(C)=O)C(O)C1C(C)(C)CCC(O)C12C` (stereo not drawn), the Potency result was “inactive”.
On the same count and under the same terms, for `O=c1[nH]c(=O)c2nc3ccccc3nc2[nH]1` the value was “inactive”; for `CC(C)C[C@H](NC(=O)C1OC1C(=O)O)C(=O)NCCCCN=C(N)N` (stereo partly drawn), “inactive”.
Consider `O=C(O)CCC/C=C\C[C@@H]1[C@@H](/C=C/[C@H](O)C2Cc3ccccc3C2)[C@@H](F)C[C@@H]1O`, for which the “activity change, negative = inhibition” value was 10.7% (inactive).
As to `CC(C)[C@H](NC(=O)OCc1ccccc1)C(=O)N[C@H](C=O)Cc1ccccc1` (Cbz-Val-Phe-aldehyde), the “activity change, negative = inhibition” value is 8.89% (inactive).
Same read-out and setting: for `NC(=Nc1ccccc1)NC(=O)c1nc(Cl)c(N)nc1N` the value was 2.03% (inactive); for `N[C@H](C(=O)O)[C@H](Cc1ccccc1)C(=O)O`, 15.1% (inactive).
The same measure, in the same setting: for `CC(=O)O[C@H]1Cc2ccccc2N(C(N)=O)c2ccccc21` the value was -1.74% (inactive); for `Nc1nc2c(nc(Br)n2C2OC3COP(=O)(O)O[C@@H]3C2O)c(=O)[nH]1` (stereo partly drawn), -1.28% (inactive).
Take `NCC(O)C1CCCCCCC1` (stereo not drawn): the Potency entry was “inactive”.
As for `CCN(c1nc(N)c(C(=O)N=C(N)N)nc1Cl)C(C)C`, the “activity change, negative = inhibition” value was -0.557% (inactive).
Turning to `O=c1ccc2c(OCCCCc3ccccc3)c3ccoc3cc2o1`, the Potency result is “inactive”.
Turning to `CC(C)NC[C@H](O)COc1cccc2ccccc12`, the “activity change, negative = inhibition” value was 11.8% (inactive).
With `Cc1nc(N=Nc2cc(S(=O)(=O)O)c3cc([N+](=O)[O-])cc(S(=O)(=O)O)c3c2)c(COP(=O)(O)O)c(C=O)c1O`, the Potency is 10 µM (active).
Regarding `CN1CC(O)C(O)C(O)C1CO` (stereo not drawn), the “activity change, negative = inhibition” value is 0.835% (inactive).
As for `CCCCCCCCCCCCCCSCC(=O)O`, the Potency is 31.6 µM (active) and inactive.
As for `CCCCCCC/C=C\CCCCCCCCC(=O)O`, the “activity change, negative = inhibition” value was 5.94% (inactive).
Turning to `O=C(O)c1ccccc1Nc1cccc(OCc2ccc3ccccc3n2)c1`, the Potency is 39.8 µM (active) and inactive.
On to `O=C(O)/C(=C/c1c(C(=O)O)[nH]c2cc(Cl)cc(Cl)c12)c1ccccc1`, for which the Potency result is “inactive”.
